Compounds without any hit were thinned out: in the full panel of roughly 83,000, 20% have a hit.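 Interpretation: 100, growth as untreated; towards 0, rising growth inhibition; 0, no net growth; 0 to -100, cell death. Compounds scoring below 10 were considered active.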 Active and inactive are the calls of the source.
Each compound was assayed on SK-MEL-28 melanoma (assay: NCI-60 one-dose screen, 48 h (100 = growth as untreated, 0 = no growth, -100 = all killed)). Conditions: 10 µM unless noted.

SMILES | growth
O=C(Nc1cccc(Cn2c(=O)[nH]c3ccc(Oc4ncccn4)cc3c2=O)c1)c1ccc(Cl)cc1 | 69.3% (inactive)
CC(=O)Nc1ccc(CC#N)cc1Br | 114% (inactive)
CC1=C[C@@H]2c3c(c(O)c(O)c4oc5cc(O)cc(O)c5c(=O)c34)[C@@H](c3cc(O)c(O)c4oc5cc(O)cc(O)c5c(=O)c34)[C@@H]2C(C)(C)C1 | -1.44% (active)
Brc1c(-c2ccncc2)nc2n1CCS2 | 93.5% (inactive)
CC(C)(C)c1ccc(OCCOC(=O)CBr)cc1 | 107% (inactive)
NC(N)=Nc1ccc(/C=C2\C=Cc3ccccc32)cc1 | 91.6% (inactive)
O=C(Cc1ccccc1[N+](=O)[O-])c1ccc2c(c1)OCO2 | 105% (inactive)
N#Cc1c(N)nc(Nc2nc3ccccc3[nH]2)nc1-c1ccc(Cl)cc1 | 115% (inactive)
Oc1ccc(CN(Cc2ccc(C(F)(F)F)cc2)Cc2ccc(O)c3ncccc23)c2cccnc12 | 32.3% (inactive)
CCC(C)C1NC(=O)C(CC(C)C)NC(=O)C(C)NC(=O)C(C(C)C)NC(=O)C(CCCCN)NC(=O)C(CC(C)C)NC(=O)C(C(C)C)NC(=O)[C@H](C)NC(=O)C(C(C)CC)NC(=O)C(CCCN=C(N)N)NC(=O)C(CCCCN)NC(=O)C(CCCN=C(N)N)NC(=O)C(CCCCN)NC(=O)C([C@H](C)CC)NC(=O)C(CCCCN)NC1=O (some centres not stated) | 41.3% (inactive)
COC(=O)c1ccc(C(=Nc2ccc(N(C)C(=O)CN3CCN(C)CC3)cc2)c2c(O)[nH]c3ccc(C(=O)OC)cc23)cc1 | 50.4% (inactive)
O=C(C(=O)N1CCOCC1)c1ccc(O[C@H]2O[C@H](CO)[C@@H](O)[C@H](O)[C@@H]2O)cc1 | 117% (inactive)

— PubChem BioAssay (NCI)
